# In PubChem BioAssay AID504834 (National Center for Advancing Translational Sciences (NCATS), 2011):
# The campaign covered roughly 320,000 compounds. About 22,000 (6.9%) were called active. Where a call stands in place of a potency, no number is given. Roughly 27% stayed inconclusive and do not appear here. This is one part of a sample in which actives are shown more often than they occur. Calls follow the shape of the dose curve; as a rule, active = well fitted inhibition curve with a large enough effect; inconclusive = small, poorly fitted or top-dose-only effect, or another doubt; inactive = no such curve, though single readings can be large or run the other way.
# Assay: Primary qHTS for delayed death inhibitors of the malarial parasite plastid, 96 hour incubation
# Details: P. falciparum luciferase reporter growth; series mostly up to 28.7 µM
# Summary of the method: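 Erythrocytes infected with luciferase-expressing P. falciparum were dispensed at 2% hematocrit and 0.05% parasitemia (final), then incubated with compounds 96 hours at 37 C in 5% CO2. Luminescence after detection reagent addition reported growth.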
# Potency is read from the fitted curve at half-maximal effect.
row,SMILES,Potency
1,Cc1ccccc1OCCC(=O)OCC(=O)NCCc1ccc(S(N)(=O)=O)cc1,inactive
2,N#CCCN(C(=O)COC(=O)c1ccc(S(=O)(=O)N2CCCCCC2)cc1)c1ccccc1,inactive
3,O=C(/C=C/Nc1ccccc1OC(F)(F)F)C(F)(F)F,inactive
4,CSc1ccc(S(=O)(=O)N2CCC(C(=O)NCc3ccncc3)CC2)cc1,7.38 µM (active)
5,Cc1cc(SCc2c(F)cccc2Cl)nc(=O)[nH]1,11.7 µM (active)
6,COC(=O)C1=CO[C@@H](O[C@@H]2O[C@H](CO)[C@@H](O)[C@H](O)[C@H]2O)C2C1C[C@H](O)[C@@H]2C (stereo not given in full),inactive
7,Cc1cccc(-n2nc3c(c2NC(=O)c2cc4ccccc4o2)CS(=O)(=O)C3)c1,inactive
8,O=C(Cn1nc(Cc2cccnc2)c2ccccc2c1=O)NCC1CCCO1 (stereo not given),9.28 µM (active)
9,CCN(CC(=O)Nc1c(F)cccc1F)C(=O)c1ccc(-c2ccccc2)cc1,inactive
10,CCC(C(=O)OC)n1cnc2c(oc3ccccc32)c1=O (stereo not given),inactive
11,COc1nc(N(C)C)nc(N2CC(=O)N(CCNS(=O)(=O)c3ccc(C)cc3)C2=N)n1,2.33 µM (active)
12,NS(=O)(=O)c1ccc(NC(=S)NC(=O)c2cccnc2)cc1,inactive
13,Cc1cc(-c2ccc(S(=O)(=O)N3CCc4ccccc4C3)s2)on1,inactive
14,c1ccc2c(c1)CCc1snnc1-2,inactive
15,COc1ccccc1N1CCN(Cc2cc(OC)c3c(c2)OCO3)CC1,inactive
16,Nc1ccc(C(=O)NCc2ccccc2)cc1,inactive
17,COc1cc(/C=N/Nc2nc3ccccc3s2)ccc1O,inactive
18,O=[N+]([O-])c1cc(C(F)(F)F)ccc1NCCc1ccncc1,inactive
19,CC(=O)Nc1ccc(NC(=O)CSc2ncnc3c2cnn3Cc2ccccc2)cc1,inactive
20,Cc1ccc(N(C(=O)CNC(=O)c2ccco2)C(C(=O)NC2CCCC2)c2ccncc2)cc1 (stereo not given),inactive
21,Cc1cc(S(=O)(=O)c2cc3ccc(O)c(C)c3oc2=O)ccc1F,inactive
22,O=c1[nH]c(N2CCOCC2)nc2ccccc12,inactive
23,COc1ccc(N2CCN(C(=O)CN3C(=O)COc4ccccc43)CC2)cc1,inactive
24,CC(C)n1c(=O)c(C=Nc2ccc(Br)cc2)c(O)n(Cc2ccco2)c1=O,10.4 µM (active)

row,SMILES,Potency
1,CC1C(=O)Nc2ccccc2N1C(=O)c1c(F)cccc1F (stereo not given),inactive
2,CCOc1ccc(N(CC(=O)NCc2ccc(OC)cc2)S(=O)(=O)c2c(C)noc2C)cc1,9.28 µM (active)
3,O=C(NCCc1csc(-c2ccccc2)n1)c1ccccc1F,inactive
4,Cc1ccc(C2CC(c3cccc(NS(C)(=O)=O)c3)=NN2S(C)(=O)=O)cc1 (stereo not given),inactive
5,Cc1ccc(-c2nn(C(C)(C)C)c3ncnc(N)c23)cc1,2.33 µM (active)
6,COc1ccc(C(=O)Nc2c(Cl)cc(Cl)cc2C(=O)N2CCC(C)CC2)cc1,13.1 µM (active)
7,Cn1c(Nc2cccc(Cl)c2)nc2ccccc21,inactive
8,CCOC(=O)c1c(C)[nH]c(C)c1S(=O)(=O)N(C)CC(=O)Nc1ccccc1C,inactive
9,CC(C)n1c(COc2ccccc2)nc2ccccc21,inactive
10,O=C(Nc1ccccc1C(=O)N1CCOCC1)c1ccc(CSc2ccccc2)cc1,inactive
11,COc1ccc(C2CC(c3cccs3)=NN2C(=O)CSc2nncs2)cc1OC (stereo not given),10.4 µM (active)
12,Cc1ccc2[nH]c3c(=O)n(Cc4ccccn4)cnc3c2c1,inactive
13,COCCNC(=O)COc1ccccc1C,inactive
14,CC1CN(C2CCCCC2)c2nc3c(c(=O)n(C)c(=O)n3C)n2C1 (stereo not given),inactive
15,Cc1sc(NC(=O)c2ccc3ncsc3c2)c(C(N)=O)c1C,inactive
16,COc1ccccc1N1CCN(C(=O)c2ccc(NC3=NC4CS(=O)(=O)CC4S3)cc2)CC1 (stereo not given),10.4 µM (active)
17,CS(=O)(=O)c1ccc(Cl)c(NC(=O)COC(=O)c2cccc(S(=O)(=O)N3CCCC3)c2)c1,inactive
18,S=C(NCc1ccc(Cl)cc1)NC1CCCCC1,inactive
19,CN(CCOc1ccc(Br)cc1)CC(=O)Nc1cccc(S(=O)(=O)NC2=NCCC2)c1,inactive
20,S=C(NCc1ccco1)NCc1ccccc1Cl,inactive
21,CCC(=O)Oc1cccc(C(=O)Nc2ccc(-c3nnc(-c4ccco4)o3)cc2)c1,10.4 µM (active)
22,CC1(C)CC2CC(C)(CN2c2ncnc3ccc(Br)cc23)C1 (stereo not given),16.5 µM (active)
23,NS(=O)(=O)c1ccc(Nc2nc(-c3ccccc3)cs2)cc1,inactive
24,Cc1ccc(C(=O)N/C(=C\c2ccco2)C(=O)NC2CCS(=O)(=O)C2)cc1 (stereo not given),inactive

row,SMILES,Potency
1,COc1cccc(NC(=S)NCCCN2CCOCC2)c1,inactive
2,COc1ccc(CCNC(=O)CN2C(=O)CCSc3ccccc32)c(OC)c1,inactive
3,COc1ccc(CCNC(=O)CN2C(=O)COc3ccc(S(=O)(=O)N4CCCC4)cc32)cc1OC,inactive
4,CCn1c(=N)c(C(=O)NCCCOC)cc2c(=O)n3cccc(C)c3nc21,inactive
5,O=C(CNCc1ccco1)Nc1cc(S(=O)(=O)N2CCOCC2)ccc1N1CCCC1,inactive
6,Cc1ccc(Cc2nnc(SCC(=O)Nc3ccccc3C)[nH]c2=O)cc1,inactive
7,Cc1cccc(NC(=O)Nc2ccc(OCc3ccccc3)cc2)n1,inactive
8,COc1cccc(N2CC(NC(=O)c3ccc4ccccc4c3)CC2=O)c1 (stereo not given),inactive
9,CCOC(=O)N1CCN(C(=O)c2ccccc2N(Cc2ccccc2)S(=O)(=O)c2ccc(OC)cc2)CC1,inactive
10,CCOc1ccc(S(=O)(=O)Nc2ccc(OC)nc2)cc1,inactive
11,CCN(CC(=O)Nc1c(F)cccc1F)C(=O)C1CCC1,inactive
12,COc1ccccc1N1CCN(S(=O)(=O)CCNC(=O)c2ccc(OC(C)C)cc2)CC1,inactive
13,CCOC(=O)[C@H]1[C@H]2COc3cc(OC)ccc3[C@@H]2N2C(=O)N(c3ccc(Br)cc3)C(=O)[C@@]12C,11.7 µM (active)
14,Cc1ccc(OCC(=O)Nc2ccc3oc(=O)ccc3c2)cc1C,inactive
15,Cc1nc2ccc(S(=O)(=O)NC(C(=O)N3CCCCCC3)C(C)C)cc2s1 (stereo not given),inactive
16,COc1ccccc1NS(=O)(=O)c1ccc(C)c(C(=O)NCC(c2ccco2)N(C)C)c1 (stereo not given),inactive
17,Cc1ccc(-c2noc(C3CCCN(C(=O)c4cccc(Cl)c4)C3)n2)o1 (stereo not given),inactive
18,CCCCN(C(=O)C(CCSC)N1C(=O)c2ccccc2C1=O)c1c(N)n(CCC)c(=O)[nH]c1=O (stereo not given),inactive
19,CCCCN1C(=O)c2ccc(C(=O)Nc3ccc(S(=O)(=O)N(C)C)cc3)cc2C1=O,inactive
20,Brc1ccc2ncnc(NCc3cccnc3)c2c1,inactive
21,CCc1nc2sc(C(=O)O)c(N)c2c2c1CCCC2,inactive
22,COc1ccc(-c2nn(-c3ccccc3)cc2/C=N/Nc2ccccn2)cc1OC,3.7 µM (active)
